PostGolgi yeast = growth inhibition of a yeast mutant, post-Golgi transport screen; post-Golgi transport phenotypic cell assay; inhibition, % at 10 µM; 98,000 tested, 0.9% active; AID 739;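 also: yeast cells grown in 1536-well plates; yeast grown about 18 h at 30C before absorbance read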
PostGolgi ctrl = yeast control strain growth, post-Golgi counter-screen; efflux-deficient yeast background strain, growth absorbance A615, 16 h; inhibition, % at 10 µM; 98,000 tested, 5% active; AID 738
Cav3 T inh = inhibitors of human Cav3.2 T-type calcium channel | O95180 | Cav3.2-expressing cells, Fluo-4 calcium fluorescence FDSS; active compounds read low | B-score at 10 µM | 100,000 tested, 4% active;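 active = single-dose well whose peak fluorescence ratio is a statistical outlier from its plate by either plate-standardised score or position-corrected B-score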
Target sequence (O95180 whole entry, looked up): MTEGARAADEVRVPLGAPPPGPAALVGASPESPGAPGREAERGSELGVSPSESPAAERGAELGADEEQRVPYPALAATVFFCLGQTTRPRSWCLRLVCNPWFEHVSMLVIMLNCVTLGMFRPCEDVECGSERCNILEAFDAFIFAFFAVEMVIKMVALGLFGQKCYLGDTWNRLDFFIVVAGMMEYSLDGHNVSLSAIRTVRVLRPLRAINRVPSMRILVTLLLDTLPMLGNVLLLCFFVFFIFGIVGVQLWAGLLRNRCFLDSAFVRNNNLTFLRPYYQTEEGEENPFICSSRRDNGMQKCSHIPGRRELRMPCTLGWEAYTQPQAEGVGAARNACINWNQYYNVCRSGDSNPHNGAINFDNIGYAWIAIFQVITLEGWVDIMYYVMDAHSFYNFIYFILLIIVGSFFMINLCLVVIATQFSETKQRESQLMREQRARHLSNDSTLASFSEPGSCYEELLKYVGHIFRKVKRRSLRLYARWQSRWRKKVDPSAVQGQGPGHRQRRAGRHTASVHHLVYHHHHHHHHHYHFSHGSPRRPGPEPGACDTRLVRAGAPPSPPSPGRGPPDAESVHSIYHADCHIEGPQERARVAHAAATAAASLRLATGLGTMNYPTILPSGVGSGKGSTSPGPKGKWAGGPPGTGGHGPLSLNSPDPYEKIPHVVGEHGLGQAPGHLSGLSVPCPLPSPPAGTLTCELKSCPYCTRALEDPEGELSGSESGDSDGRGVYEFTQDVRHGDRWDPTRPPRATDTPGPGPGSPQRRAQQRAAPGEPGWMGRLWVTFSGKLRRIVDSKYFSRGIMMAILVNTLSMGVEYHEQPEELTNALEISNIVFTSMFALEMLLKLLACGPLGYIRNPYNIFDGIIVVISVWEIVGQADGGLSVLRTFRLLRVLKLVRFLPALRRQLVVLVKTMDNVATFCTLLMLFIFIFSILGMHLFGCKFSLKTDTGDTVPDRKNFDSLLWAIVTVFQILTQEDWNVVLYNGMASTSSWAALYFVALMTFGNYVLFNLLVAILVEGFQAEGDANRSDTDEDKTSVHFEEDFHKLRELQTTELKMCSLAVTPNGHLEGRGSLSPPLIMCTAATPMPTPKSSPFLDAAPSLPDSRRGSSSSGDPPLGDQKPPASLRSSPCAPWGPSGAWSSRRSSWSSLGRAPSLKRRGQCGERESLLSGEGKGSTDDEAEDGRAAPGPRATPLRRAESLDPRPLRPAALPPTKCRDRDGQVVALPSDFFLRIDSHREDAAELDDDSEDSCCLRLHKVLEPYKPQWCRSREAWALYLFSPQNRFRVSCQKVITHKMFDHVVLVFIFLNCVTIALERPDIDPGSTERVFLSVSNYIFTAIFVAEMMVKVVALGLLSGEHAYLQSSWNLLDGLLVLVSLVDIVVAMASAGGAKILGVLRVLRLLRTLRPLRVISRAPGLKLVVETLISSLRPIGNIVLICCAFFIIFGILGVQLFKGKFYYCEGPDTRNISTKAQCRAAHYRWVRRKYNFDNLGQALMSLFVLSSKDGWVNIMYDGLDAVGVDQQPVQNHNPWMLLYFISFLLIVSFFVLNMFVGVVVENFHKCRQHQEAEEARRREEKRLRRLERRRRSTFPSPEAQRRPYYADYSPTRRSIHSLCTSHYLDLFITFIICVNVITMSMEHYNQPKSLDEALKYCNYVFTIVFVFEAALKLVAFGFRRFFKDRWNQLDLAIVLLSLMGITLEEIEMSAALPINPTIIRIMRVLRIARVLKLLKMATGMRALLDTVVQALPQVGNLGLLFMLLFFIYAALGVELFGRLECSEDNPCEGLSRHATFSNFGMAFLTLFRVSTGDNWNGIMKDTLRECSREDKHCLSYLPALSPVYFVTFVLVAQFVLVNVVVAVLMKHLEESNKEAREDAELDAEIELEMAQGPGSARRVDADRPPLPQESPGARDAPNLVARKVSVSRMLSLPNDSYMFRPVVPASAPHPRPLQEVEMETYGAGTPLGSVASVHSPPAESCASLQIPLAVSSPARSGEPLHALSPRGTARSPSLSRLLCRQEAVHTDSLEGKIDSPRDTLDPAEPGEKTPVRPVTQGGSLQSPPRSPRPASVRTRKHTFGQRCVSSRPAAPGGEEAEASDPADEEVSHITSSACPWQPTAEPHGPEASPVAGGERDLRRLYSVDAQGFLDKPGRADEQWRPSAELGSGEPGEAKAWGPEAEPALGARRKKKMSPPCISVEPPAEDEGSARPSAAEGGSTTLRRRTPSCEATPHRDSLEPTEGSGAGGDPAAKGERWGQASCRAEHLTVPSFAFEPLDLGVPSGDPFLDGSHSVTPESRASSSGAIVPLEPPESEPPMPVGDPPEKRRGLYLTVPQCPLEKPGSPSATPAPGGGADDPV
sEH activator = activators of human soluble epoxide hydrolase. purified human sEH enzymatic activity, activator screen. 91,000 tested, 0.04% active. activation, % at 2 µM; in the data active = activation above about 37%
sEH inh = soluble epoxide hydrolase (human) inhibition | recombinant human sEH enzymatic activity assay | P34913 | inhibition, % at 2 µM | 91,000 tested, 0.34% active; in the data active = inhibition above about 80%
Each line names hits and unclear results; the compound was inactive in the other large screens. Rows were chosen to be rich in hits. Some 7.8% of all compounds tested hit in one or more screens of this group. Rule as the data show it, unless noted: active = inhibition above about 30%; inactive = the rest.

CC(=O)OC(C(=O)Nc1ccccc1C)C(OC(C)=O)C(OC(C)=O)C(OC(C)=O)C(=O)Nc1ccccc1C (stereo not given)	none (no result: PostGolgi yeast, PostGolgi ctrl, Cav3 T inh)
O=C(NCc1ccco1)c1nnc(Cc2ccc(Cl)cc2)o1	none
Oc1ccc(Cl)cc1-c1cc(-c2ccccc2Cl)[nH]n1	none (no result: PostGolgi yeast, PostGolgi ctrl)
N#Cc1c(C(F)(F)F)cc(-c2ccccc2)nc1SCC(=O)Nc1sc2c(c1C#N)CCC2	none
CCN(CC)C(=O)C(=O)c1cccn1-c1ccccc1C#N	none
COc1ccc(OC)c(NC(=O)Cc2coc3ccc4ccccc4c23)c1	PostGolgi ctrl 35
COC(=O)C1=C(N)c2c(F)cccc2C1(C#N)c1ccc(F)cc1 (stereo not given)	Cav3 T inh -5.6
CNC(=S)N1N=C(c2ccc(C)cc2)CC1c1ccc(Br)cc1 (stereo not given)	PostGolgi ctrl 35, Cav3 T inh -6.3
C=CCn1c(COc2ccc3c(c2)CCCC3)nnc1SCC(=O)Nc1cccc(SC)c1	Cav3 T inh -4.4
Cc1ccc(C2C(C#N)=C(N)Oc3cc4c(cc32)OCO4)cc1 (stereo not given)	Cav3 T inh -4.38
Cc1ccc2nc(SCCC(=O)O)cc(C)c2c1	none
Cc1ccc(C)c(CSc2nnc(-c3cccs3)n2Cc2ccco2)c1	PostGolgi ctrl 35
COc1ccc(N2C(=O)CC(Sc3nc(C)c4c(n3)CCCC4)C2=O)cc1 (stereo not given)	none
NC(=O)c1ccc(C(F)(F)F)n(Cc2ccc(Cl)cc2)c1=O	none
CC1CN(C(=O)/C=C/c2cccc([N+](=O)[O-])c2)CC(C)O1 (stereo not given)	none (no result: PostGolgi yeast, PostGolgi ctrl)
Cc1ccc(Cl)cc1N1CCN(C(=O)CSc2nnc3n2C(C)(C)Cc2ccccc2-3)CC1	Cav3 T inh -5.5 (no result: PostGolgi yeast, PostGolgi ctrl)
CC(=O)NNc1cc(N2CCOCC2)nc(N2CCOCC2)n1	none (no result: PostGolgi yeast, PostGolgi ctrl, sEH activator, sEH inh)
C=CCOC(=O)C1=C[C@@H](C2CCCCC2)C[C@@H](OCc2ccc(CO)cc2)O1	none (no result: PostGolgi yeast, PostGolgi ctrl, sEH activator, sEH inh)
O=C(Nc1cccc(Cl)c1)ON=C1c2ccccc2-c2ccccc21	none
CCOc1ccc(-c2nnc(-c3ccc(OC)cc3)o2)cc1	none (no result: PostGolgi yeast, PostGolgi ctrl)
Clc1cccc(NCc2nnc(SCc3ccccc3Cl)o2)c1	PostGolgi ctrl 40 (no result: Cav3 T inh)
CCCCOC(=O)CCn1[nH]c(=O)c2ccccc2c1=O	none (no result: sEH activator, sEH inh)
O=C(NCc1ccc(F)cc1)c1cnc(-c2ccccn2)nc1C(F)(F)F	none
CC1CCC(C(=O)NC(C(=O)N2CCN(c3ccccn3)CC2)C(C)C)CC1 (stereo not given)	none (no result: Cav3 T inh)
COCCNC(=O)CN1CCC(NC(=O)Nc2ccc(C(F)(F)F)cc2)CC1	sEH inh 89
CCNC(=O)C1CC(=O)OC12CCCCC2 (stereo not given)	none
CCN1CCN(S(=O)(=O)c2ccc3ccccc3c2)CC1	none
COc1ccc(NC(C)C(=O)N/N=C/c2ccccc2OCc2ccc(Br)cc2)cc1 (stereo not given)	Cav3 T inh -5.9
O=C(CN1CCOCC1)NCC12CC3CC(CC(C3)C1)C2	PostGolgi ctrl 36.7 (no result: sEH activator, sEH inh)
Cc1ccc(CNC(=O)c2ccc(Cn3nc(C)c(Cl)c3C)o2)cc1	PostGolgi yeast 104, PostGolgi ctrl 100, Cav3 T inh -4.7
O=C(c1cccn2c(=O)c3ccc(Cl)cc3nc12)N1CCN(Cc2ccc3c(c2)OCO3)CC1	none
O=C(C1CCN(S(=O)(=O)c2cccs2)CC1)N1CCc2ccccc2C1	none
COC(=O)c1sccc1NC(=O)CSc1ccccc1NS(=O)(=O)c1ccccc1Cl	Cav3 T inh -4.3
Cn1c(=O)c2c(nc(OCc3cccnc3)n2Cc2c(F)cccc2Cl)n(C)c1=O	PostGolgi ctrl 30.4
Cc1ccc(Cn2nc(C)c(NC(=O)C3(C)CC3(Br)Br)c2C)cc1 (stereo not given)	none (no result: PostGolgi yeast, PostGolgi ctrl)
O=C(NCc1cccnc1)c1nnc(Cc2ccc(F)cc2)o1	PostGolgi ctrl 40 (no result: Cav3 T inh)
CCCc1cc(=O)[nH]c(SCc2ccccc2Cl)n1	PostGolgi ctrl 44.5
N#CC(C#N)=Cc1cn(-c2ncc(C(F)(F)F)cc2Cl)c2ccccc12	PostGolgi ctrl 43
CCOC(=O)c1c(C)n(C)c2ccc(OC(C)=O)cc12	none (no result: PostGolgi yeast, PostGolgi ctrl)
CN(C)c1nc(NCc2ccccc2)nc(SCC(=O)Nc2ccccc2)n1	none
CC1CCC(C(=O)NC(C(=O)N2CCc3ccccc3C2)C(C)C)CC1 (stereo not given)	Cav3 T inh -5.4
CC(C)(C)[C@H]1C=C(C(N)=O)O[C@@H](OCCCCO)C1	none (no result: PostGolgi yeast, PostGolgi ctrl, sEH activator, sEH inh)
O=S(=O)(N/N=C1/CC(c2ccccc2)Oc2ccccc21)c1ccc(Br)cc1 (stereo not given)	PostGolgi ctrl 38 (no result: Cav3 T inh)
O=S1(=O)N=C(Nc2ccc(O)c(CN3CCCCC3)c2)c2ccccc21	none (no result: sEH activator, sEH inh)
CCC(=O)Nc1cccc(NC(=O)CSc2nnc(-c3ccc(NS(C)(=O)=O)cc3)n2CC)c1	none
CCCCOC(=O)Cc1c(O)c2ccccc2[nH]c1=O	PostGolgi yeast 32
COc1ccc(Cl)cc1N1C(=O)/C(=C\c2sccc2C)N=C1SCC(=O)NC1CC1	Cav3 T inh -6.24
Cc1ccc(OCCn2c(CCNC(=O)C(C)C)nc3ccccc32)cc1	Cav3 T inh -6.9
O=C(CC1CCCC1)OCn1nnc2ccccc2c1=O	none (no result: sEH activator, sEH inh)
CCSc1nc(C)cc(C)c1S(=O)(=O)c1ccccc1C	PostGolgi ctrl 31
COc1ccc(CCNc2nc(N3CCCCC3)nc(N3CCCCC3)n2)cc1OC	PostGolgi ctrl 32, Cav3 T inh -6.7
CCCCOC(=O)c1cccnc1	none (no result: PostGolgi yeast, PostGolgi ctrl, sEH activator, sEH inh)
CC(Nc1ccc(Br)cc1)C(=O)N/N=C/c1ccccc1OCc1ccccc1 (stereo not given)	none
CC(C)C(c1nnnn1C(C)(C)C)N1CCN(c2cccc(Cl)c2)CC1 (stereo not given)	PostGolgi ctrl 90
S=c1[nH]nc(C2CCCCC2)n1/N=C/c1ccc(Br)s1	none
Cc1ccc(C(C)C)c(OCC(=O)Nc2ccccc2N2CCN(C)CC2)c1	none
O=C(CNCCC1=CCCCC1)Nc1ccc(N2CCCCCC2)cc1	PostGolgi ctrl 100, Cav3 T inh -5.1
O=C([C@@H]1CC=C[C@@H]2CCN(C3CC3)C(=O)[C@@H]21)N1CCN(c2ccccc2)CC1	none (no result: PostGolgi yeast, PostGolgi ctrl, sEH activator, sEH inh)
COc1ccc(/C=C/C(=O)c2ccc(NC(=O)c3cccs3)cc2)cc1OC	PostGolgi ctrl 54.1
COc1ccc2c(Cl)c(C(=O)NCCCn3ccnc3)sc2c1Cl	none
COc1ccc(-c2n[nH]c(C(F)(F)F)c2-c2cc3ccccc3o2)c(O)c1	PostGolgi yeast 104.4, PostGolgi ctrl 101.7
CCOC(=O)[C@@H]1[C@H]2COc3ccccc3[C@@H]2N2C(=O)N(c3ccc(C(F)(F)F)cc3)C(=O)[C@]12C	none (no result: PostGolgi yeast, PostGolgi ctrl, sEH activator, sEH inh)
O=C(NCc1nc2ccccc2[nH]1)C1=C[C@H](c2coc3ccccc3c2=O)C[C@H](OCc2ccc(CO)cc2)O1	none (no result: PostGolgi yeast, PostGolgi ctrl, sEH activator, sEH inh)
CC(C)Cc1nc(NCCN2CCOCC2)c(C#N)c2c1COC(C)(C)C2	PostGolgi yeast 51.2, PostGolgi ctrl 99.9
CCCC(=O)Nc1ccc(-c2nc3cc(C)ccc3o2)cc1	PostGolgi ctrl 30
C=CCNC(=O)c1ccccc1NC(=O)c1ccc(Cl)c(S(=O)(=O)Nc2cc(C)ccc2C)c1	none
C/C(=N\NC(=O)C1CCCN(S(=O)(=O)c2ccccc2)C1)c1ccncc1 (stereo not given)	Cav3 T inh 4.1
CCC(CO)n1c(SCc2cc(=O)oc3cc(C)ccc23)nc2ccccc2c1=O (stereo not given)	PostGolgi yeast 41, PostGolgi ctrl 47
Cc1noc(/C=C/c2ccco2)c1S(=O)(=O)N1CCC(C(=O)NCc2ccco2)CC1	none (no result: sEH activator, sEH inh)
